{"source": "PubChem BioAssay AID940", "about": "(Emory University Molecular Libraries Screening Center, 2007)", "note": "Hit rate of the full screen: of about 260,000 compounds, about 2,200 (0.85%) were called active. The entries come from a sample that favours actives as a whole. A number with no mark means an inactive call.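 Rule for the calls: active = compounds whose cAMP rise, as percent of the full-agonist control response, exceeds 60; inactive = the rest.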", "data": [{"target": "Prostaglandin E2 receptor EP2 subtype (Homo sapiens) (UniProt P43116)", "sequence (P43116 whole entry, looked up)": "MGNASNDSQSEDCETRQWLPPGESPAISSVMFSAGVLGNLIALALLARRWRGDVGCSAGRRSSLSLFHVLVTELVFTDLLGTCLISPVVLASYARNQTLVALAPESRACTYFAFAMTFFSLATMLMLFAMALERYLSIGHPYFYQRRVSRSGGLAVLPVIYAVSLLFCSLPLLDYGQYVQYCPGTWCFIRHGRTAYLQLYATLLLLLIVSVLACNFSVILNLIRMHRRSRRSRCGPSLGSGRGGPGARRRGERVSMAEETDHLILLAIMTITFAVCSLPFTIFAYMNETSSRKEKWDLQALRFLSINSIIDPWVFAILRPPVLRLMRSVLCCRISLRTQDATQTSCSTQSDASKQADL", "experiment": "modulation of human EP2 prostaglandin signaling – cell-based, HTRF cAMP, PGE2 stimulation, primary screen (AID 940);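 note: rat C6 glioma line stably carrying human EP2 under a CMV promoter; the protocol text gives 20 µM as final concentration; 100% = response of wells given 1 µM PGE2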", "settings": "EP2-expressing cells, cAMP HTRF FRET, PGE2 co-stimulation; at 25 µM; stronger effect = higher value", "values": [{"smiles": "CCCOc1ccc(C2C(C(=O)Nc3ccccc3OC)=C(C)Nc3ncnn32)cc1", "note": "(stereo not drawn)", "induction": "2.41%"}, {"smiles": "CCOC(=O)c1c(C2CC2)csc1NC(=O)CSCc1c(C)noc1C", "induction": "75.9% (active)"}, {"smiles": "CCSc1nnc(-c2cc3c(s2)-c2ccccc2CC3)o1", "induction": "63.3% (active)"}, {"smiles": "Cc1cc2ccccc2nc1SCC(=O)Nc1ccccc1F", "induction": "39.1%"}, {"smiles": "O=C1Cc2ccccc2Sc2ccc(Cl)cc21", "induction": "61.4% (active)"}, {"smiles": "Cc1ccc2[nH]c(=O)c(C(c3nnnn3Cc3ccc(F)cc3)N3CCCC3)cc2c1", "note": "(stereo not drawn)", "induction": "-4.96%"}, {"smiles": "CC(c1ccccc1)n1c(Br)nc2c1c(=O)n(C)c(=O)n2C", "note": "(stereo not drawn)", "induction": "-1.23%"}, {"smiles": "CCC(c1nnnn1C(C)(C)CC)N(Cc1cccs1)Cc1cc2ccc(C)c(C)c2[nH]c1=O", "note": "(stereo not drawn)", "induction": "48.5%"}, {"smiles": "Cc1ccccc1OCCCC(=O)Nc1nnc(C2CCCCC2)s1", "induction": "-40.5%"}, {"smiles": "CC(C)Oc1c(Br)cc(Br)cc1/C=N/NC(N)=S", "induction": "62% (active)"}, {"smiles": "Cc1cccc(Cn2c(SCCO)nc3c2c(=O)n(C)c(=O)n3C)c1", "induction": "25.1%"}, {"smiles": "COc1cccc(/C(O)=C2/C(=O)C(=O)N(CCN(C)C)C2c2ccco2)c1", "note": "(stereo not drawn)", "induction": "2.05%"}, {"smiles": "Cc1nn2c(NCc3cccnc3)c3c(nc2c1-c1cccs1)CCC3", "induction": "-40.8%"}, {"smiles": "Cc1noc(C)c1CSCC(=O)Nc1nc2ccc(Oc3ccccc3)cc2s1", "induction": "-9.73%"}, {"smiles": "CSc1nc(O)c(C2CCCCC2)c(=O)[nH]1", "induction": "-1.22%"}, {"smiles": "CC[N+](C)(CC[N+](C)(C)C)Cc1cc2ccccc2o1", "note": "(stereo not drawn)", "induction": "-3.15%"}, {"smiles": "CC1CCCCN1CC(=O)NCc1ccc2c(c1)OCO2", "note": "(stereo not drawn)", "induction": "8.14%"}, {"smiles": "COc1ccc(CSc2nc(N3CCOCC3)c3c(c2C#N)CC(C)(C)OC3)cc1", "induction": "37.4%"}, {"smiles": "CSc1ncnc2sc(C)c(C)c12", "induction": "68.5% (active)"}, {"smiles": "COC(=O)C1=C(C)N(C)C(C)=C(C(=O)OC)C1c1cccc(Br)c1", "induction": "66.5% (active)"}, {"smiles": "CS(=O)(=O)N1CCc2cc(C(=O)N3C4CCC3CC(c3ccc(F)cc3)C4)ccc21", "note": "(stereo not drawn)", "induction": "-36.1%"}, {"smiles": "COc1ccc2cc(C#N)c(SCC(=O)Nc3ccccc3Br)nc2c1", "induction": "66.9% (active)"}, {"smiles": "COc1cccc(CN(Cc2ccco2)Cc2cncn2C)c1", "induction": "-1.11%"}, {"smiles": "COc1ccc(CN(Cc2cc3c(cc2OC)OCO3)CC2CCCO2)c(OC)c1", "note": "(stereo not drawn)", "induction": "-3.15%"}, {"smiles": "COc1cc2[nH]c(=O)c(C(=O)NCc3ccc4c(c3)OCO4)c(O)c2cc1OC", "induction": "4.8%"}, {"smiles": "COc1ccc(-c2ccc(SCC(=O)N3c4ccccc4CCc4ccccc43)nn2)cc1OC", "induction": "28.9%"}, {"smiles": "O=C(CN1CCCCC1)N1c2ccccc2Sc2ccc(C(F)(F)F)cc21", "induction": "66.5% (active)"}, {"smiles": "CN(C(=O)Cc1ccccc1F)c1nc2c(s1)CCc1occc1-2", "induction": "-25.4%"}, {"smiles": "CCOC(=O)c1sc2nc(C)nc(SCC(N)=O)c2c1C", "induction": "9.11%"}, {"smiles": "COc1ccc(-c2nnn(CC(=O)Nc3ccc(F)cc3F)n2)cc1OC", "induction": "-72%"}, {"smiles": "Cc1nc(NCCN)c(C#N)c2c1COC(C)(C)C2", "induction": "14.1%"}, {"smiles": "CCc1cc(-c2n[nH]c(=S)n2CC(C)C)cs1", "induction": "-1.28%"}, {"smiles": "CCOC(=O)CNC(=O)CSc1nnnn1-c1cc(C)ccc1C", "induction": "-4.73%"}, {"smiles": "CN(C)c1ccc(/C=N/N(Cc2ccccc2)c2ccccc2)cc1", "induction": "23.9%"}, {"smiles": "Cc1nn(CC(=O)Nc2ccc(C#N)cc2)c(C)c1[N+](=O)[O-]", "induction": "40.4%"}, {"smiles": "CCn1c(SCC(=O)Nc2ccc(C)cc2C)nnc1C(C)C", "induction": "-31.6%"}, {"smiles": "Fc1ccc(CSc2nnc(-c3cc4c(s3)-c3ccccc3CC4)o2)cc1", "induction": "1.98%"}, {"smiles": "Cn1c(COc2cccc3ccccc23)nnc1SCC(=O)Nc1ccccc1Cl", "induction": "5.15%"}, {"smiles": "Cc1ccc(Nc2ccc(C(N)=O)cc2[N+](=O)[O-])cc1", "induction": "-57.7%"}, {"smiles": "C=CCNC(=O)[C@H]1C=CCN1S(=O)(=O)c1ccc(F)cc1", "induction": "-8.27%"}, {"smiles": "O=C(CN1CCCCCC1)N1c2ccccc2Sc2ccc(C(F)(F)F)cc21", "induction": "41.5%"}, {"smiles": "COc1ccccc1-c1ocnc1C(=O)Nc1ccc(N2CCC(C)CC2)c(C(N)=O)c1", "induction": "-7.54%"}, {"smiles": "CCn1c(=O)oc2cc(S(=O)(=O)N3CCCN(C(C)=O)CC3)ccc21", "induction": "-12.2%"}, {"smiles": "Cc1ccc(-c2nsc3c(SCC(=O)N(C)C4CCCCC4)ncnc23)cc1", "induction": "34.6%"}, {"smiles": "O=c1c2ccccc2c(-c2ccc(F)cc2)nn1-c1ccc(C(F)(F)F)cc1", "induction": "47%"}, {"smiles": "CCOc1ccc(OCC)c(NC(=O)CSc2ncnc3sc(C)c(C)c23)c1", "induction": "40.1%"}, {"smiles": "COc1cc(C)c(-c2csc(NC(=O)C3(C)CCCO3)n2)cc1C", "note": "(stereo not drawn)", "induction": "-62.2%"}, {"smiles": "Cc1cc(=O)n2c3c(cccc13)CCC2", "induction": "1.93%"}, {"smiles": "C=C(C)Cn1c(N2CCC(C)CC2)nc2c1c(=O)[nH]c(=O)n2C", "induction": "-6.93%"}, {"smiles": "COc1ccc2cc(C)c3nn(CC(=O)N4CCC(C)CC4)c(=O)n3c2c1", "induction": "-70.2%"}, {"smiles": "CSc1nc2nc(-c3cccc(C(F)(F)F)c3)ccn2n1", "induction": "27.7%"}, {"smiles": "CCc1ccc2oc(=O)cc(CN3CCCCC3C)c2c1", "note": "(stereo not drawn)", "induction": "64.2% (active)"}, {"smiles": "COc1ccc(C2(NCc3ccccc3-n3cccn3)CC2)cc1", "induction": "7.61%"}, {"smiles": "CC1CCN(c2nc3c(c(=O)[nH]2)CCN(Cc2c(O)ccc4ccccc24)C3)CC1", "induction": "-22.9%"}, {"smiles": "CC1(C)CC2CC(C)(CN2C(=O)c2ccc(Cl)cc2)C1", "note": "(stereo not drawn)", "induction": "-5%"}, {"smiles": "N#Cc1c(NC(=O)CSc2nc3ccccc3c(=O)n2Cc2ccco2)sc2c1CCCC2", "induction": "-3.51%"}, {"smiles": "CN1CCN(C(c2ccccc2Cl)c2nnnn2C2CCCCC2)CC1", "note": "(stereo not drawn)", "induction": "-13.7%"}, {"smiles": "O=C(Nc1nnc(SCC(=O)N2CCCCC2)s1)c1ccco1", "induction": "-9.97%"}, {"smiles": "CN(C)C(=O)CN1N=C(C(C)(C)C)Cn2c(cc3sccc32)C1=O", "induction": "-24.7%"}, {"smiles": "Cc1nn(C(C)C)c(C)c1CN(C)CCOc1ccccc1", "induction": "-30.9%"}, {"smiles": "C=COCCNC(=O)C1CCN(c2nc3ccccc3n2CC)CC1", "induction": "-36.5%"}, {"smiles": "CNC(=S)N(Cc1ccccc1)Cc1cc2cccc(C)c2[nH]c1=O", "induction": "-48.1%"}, {"smiles": "Cc1cc(NC(=O)CN2CCCC(C)C2)n(-c2nc3ccccc3s2)n1", "note": "(stereo not drawn)", "induction": "77.7% (active)"}, {"smiles": "CCn1c(COc2ccc(OC)cc2)nnc1SC(C)C(=O)Nc1ccccc1C", "note": "(stereo not drawn)", "induction": "28.9%"}, {"smiles": "CC(=O)C1CC(CC(=O)N[C@H](Cn2nnc3ccccc32)C(C)C)C1(C)C", "note": "(stereo partly drawn)", "induction": "-25.1%"}, {"smiles": "CCOc1ccc(NC(=O)CSc2ncnc3c2sc2ccccc23)cc1", "induction": "78.8% (active)"}, {"smiles": "CCC(=O)Oc1cccc(C(=O)Nc2ccc(-c3nnc(-c4ccco4)o3)cc2)c1", "induction": "-19%"}, {"smiles": "CCCc1nc(SCC(=O)OCC)c2c(C)c(C)sc2n1", "induction": "74% (active)"}, {"smiles": "COc1ccc2c(c1)C(C)=CC(C)(C)N2C(=O)CNCc1ccc2c(c1)OCO2", "induction": "62.2% (active)"}, {"smiles": "Cc1ccc(NC(=O)CSc2nnnn2-c2ccc3c(c2)OCO3)cc1", "induction": "-41.6%"}, {"smiles": "COc1cccc(CN2CCN(C(=O)c3ccccn3)[C@@H](C)C2)c1", "induction": "-14.5%"}, {"smiles": "CCCn1c(=O)[nH]c2c(C(N)=O)nc(-c3ccccc3F)nc21", "induction": "-12.9%"}, {"smiles": "OC[C@H]1O[C@@H](n2cnc3c(N[C@H]4CC5CCC4C5)ncnc32)[C@H](O)[C@@H]1O", "note": "(stereo partly drawn)", "induction": "0.16%"}, {"smiles": "NC(=O)Cn1c(=O)oc2ccccc21", "induction": "8.45%"}, {"smiles": "CCc1c(C)nc(NC2CCN(C(=O)c3cccc(N(C)C)c3)CC2)[nH]c1=O", "induction": "-19.1%"}, {"smiles": "Cc1cccc(-n2c(C)c3c(C)nnc(C)c3c2C)c1", "induction": "-24.2%"}, {"smiles": "CC(C)(C)NC(=O)C(=O)NN=C1CCCCCCC1", "induction": "27.3%"}, {"smiles": "Cc1ccc(C2(O)CCN(Cc3cccc(OCc4ccccn4)c3)CC2)cc1", "induction": "-1.87%"}, {"smiles": "Cc1cc2nc(C(F)(F)F)cc(-c3cccs3)n2n1", "induction": "19.1%"}, {"smiles": "CCCN(CC)c1nc2c(C)cccn2c(=O)c1/C=C1\\SC(=S)N(CCCOC)C1=O", "induction": "23%"}, {"smiles": "CCc1ccc2[nH]c(=O)c(CN(Cc3ccc(F)cc3)Cc3nnnn3C(C)(C)C)cc2c1", "induction": "62.5% (active)"}, {"smiles": "CCC(c1nnnn1C1CCCCC1)N(Cc1cccs1)Cc1cc2cc(C)cc(C)c2[nH]c1=O", "note": "(stereo not drawn)", "induction": "75.2% (active)"}, {"smiles": "Cc1occc1-c1nn(C2CCN(S(=O)(=O)N(C)C)CC2)c(=O)o1", "induction": "-53%"}, {"smiles": "CCCCCCn1c(SCC(=O)c2ccccc2)nc2c1c(=O)[nH]c(=O)n2C", "induction": "-0.64%"}, {"smiles": "Fc1ccc(N2N=C(c3cccs3)CC2c2ccco2)c(F)c1", "note": "(stereo not drawn)", "induction": "63.6% (active)"}, {"smiles": "CC(C)(C)OC(=O)N1CCC[C@H]1C(=O)c1nc2ccccc2s1", "induction": "19.4%"}, {"smiles": "CCCNc1ncnc2sc(C)c(C)c12", "induction": "17.6%"}, {"smiles": "COc1ccccc1Cc1nnc(NC(=O)c2cnc(SC)nc2)s1", "induction": "-0.63%"}, {"smiles": "O=C(NCCO)C(=O)NCC1COc2ccccc2O1", "note": "(stereo not drawn)", "induction": "-12.4%"}, {"smiles": "CC(C(=O)N1CCC(n2nc(-c3ccco3)ccc2=O)CC1)c1ccccc1", "note": "(stereo not drawn)", "induction": "-23.1%"}, {"smiles": "Cc1ccccc1-n1c(SCC(=O)N2CCCCCC2)nnc1-c1cccnc1", "induction": "-15.5%"}, {"smiles": "COc1ccc(Cn2nnnc2CN(Cc2cc3cc(C)ccc3[nH]c2=O)C2CCCCC2)cc1", "induction": "30.9%"}, {"smiles": "CCOC(=O)C(C)NC(=O)c1cc2ccc(F)cc2[nH]1", "note": "(stereo not drawn)", "induction": "-92.7%"}, {"smiles": "CNCC(O)c1ccc(O)c(O)c1", "note": "(stereo not drawn)", "induction": "68.4% (active)"}, {"smiles": "CCCc1cc(-c2n[nH]c(=S)n2Cc2ccccc2)cs1", "induction": "87.8% (active)"}, {"smiles": "O=C(/C=C/c1ccccc1)N/C(=C/c1ccccc1)C(=O)Nc1ccccc1O", "induction": "-4.9%"}, {"smiles": "CCOc1ccc(NC(=O)CSc2nc(C(C)C)nc3ccccc23)cc1", "induction": "10.4%"}, {"smiles": "COC(=O)CSc1nnc(-c2ccc3[nH]c(C)c(C)c3c2)o1", "induction": "-58.2%"}]}]}
